This is a sample that favours compounds with a hit; in the whole collection about 15% have one here.
Gal4-VP16 FLuc: VP16 counterscreen qHTS for inhibitors of ROR gamma transcriptional activity | Drosophila S2 Gal4-VP16 UAS-luciferase, luminescence, 20 h | Potency, µM (doses to about 53.6 µM), for the others: at the top dose activity, negative = inhibition, hits mostly inhibitors | 310,000 compounds, 3.5% hits | AID 2546, 2010;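 also: Gal4-VP16 expression switched on by copper sulfate through the metallothionein promoter; nearly all actives have a fitted effect of over 50% in size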
RORgamma inh: qHTS for inhibitors of ROR gamma transcriptional activity | Potency, µM (highest dose often 53.6 µM), for the others: at the highest dose activity change, negative = inhibition, most hits filed as inhibitors | 310,000 compounds, 5.4% hits | Drosophila S2 Gal4-RORgamma UAS-luciferase reporter, 20 h; also: nearly all actives have a fitted effect of over 60% in size
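Stable Schneider cell line, Gal4 DNA-binding domain fused to ROR gamma, UAS-luciferase. Cmpd 1 hr RT → CuSO4 700 uM final → 20 hr RT → luciferase reagent 10 min → luminescence.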
ELG1 repair inh: qHTS screen for small molecules that inhibit ELG1-dependent DNA repair in human embryonic kidney (HEK293T) cells expressing luciferase-tagged ELG1; HEK293T ELG1-luciferase reporter, luminescence, 16 h; DNA damage induced by 5-fluorouridine; Potency, µM (series often up to 46.1 µM), for the others: top-dose activity change, negative = inhibition, usual class: inhibitors; 330,000 compounds, 2.3% hits; also: nearly all actives have a fitted effect of over 55% in size
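In this reporter screen, reduction of luminescence relative to DMSO vehicle indicated activity. Compounds and 5-fluorouridine were added together to 2,000 cells per well, incubated for 16 hr at 37 °C, then developed with ONE-Glo.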
ALOX12 inh: Primary qHTS assay for inhibitors of human arachidonate 12S-lipoxygenase (ALOX12): Round 2 | Polyunsaturated fatty acid lipoxygenase ALOX12 (Homo sapiens), P18054 | purified 12hLO, xylenol orange hydroperoxide absorbance | Potency, µM (top dose mostly 108 µM), without a hit: at the highest dose activity change, negative = inhibition, actives largely listed as inhibitors | 580,000 compounds, 1.1% hits | AID 1671190, 2021
Target sequence (P18054 whole entry, looked up): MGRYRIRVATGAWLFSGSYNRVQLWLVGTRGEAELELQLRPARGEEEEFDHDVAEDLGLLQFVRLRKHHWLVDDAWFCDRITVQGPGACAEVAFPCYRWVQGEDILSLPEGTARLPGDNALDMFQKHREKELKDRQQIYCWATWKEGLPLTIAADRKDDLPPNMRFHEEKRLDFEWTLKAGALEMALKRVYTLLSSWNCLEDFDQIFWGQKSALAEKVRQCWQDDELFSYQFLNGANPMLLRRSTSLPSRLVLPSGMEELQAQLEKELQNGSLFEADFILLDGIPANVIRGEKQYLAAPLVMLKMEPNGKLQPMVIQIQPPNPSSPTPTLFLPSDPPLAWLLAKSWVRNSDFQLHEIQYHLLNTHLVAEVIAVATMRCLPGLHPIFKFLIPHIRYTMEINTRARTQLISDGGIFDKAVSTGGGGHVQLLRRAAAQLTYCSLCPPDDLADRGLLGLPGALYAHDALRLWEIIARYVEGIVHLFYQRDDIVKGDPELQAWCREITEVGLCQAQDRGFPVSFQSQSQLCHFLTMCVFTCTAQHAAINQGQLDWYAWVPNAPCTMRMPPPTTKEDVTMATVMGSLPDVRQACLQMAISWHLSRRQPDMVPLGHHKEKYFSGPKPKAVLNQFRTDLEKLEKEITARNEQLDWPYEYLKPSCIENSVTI
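Hydroperoxide product was detected by ferrous iron/xylenol orange as the 573 to 405 nm absorbance ratio. Arachidonic acid at 40 uM (final) was turned over for 30 min at room temperature by 150 nM human 12hLO, pH 7.0 Hepes buffer, after 15 min compound preincubation.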
DT40 TDP1 CPT: qHTS for Inhibitors of human tyrosyl-DNA phosphodiesterase 1 (TDP1): qHTS in cells in presence of CPT. chicken DT40 Tdp1-/-;hTDP1 cells + 20 nM CPT, ATP luminescence, 48 h. Potency, µM (highest dose often 46.2 µM), without a hit: top-dose activity change, negative = growth inhibition, hits mostly inhibitors. 420,000 compounds, 12% hits. AID 686979, 2013; also: nearly all actives have a fitted effect of over 55% in size
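Cell growth measured by CellTiter-Glo luminescence after a minimum 48 h, 37 C compound exposure with 20 nM CPT in Tdp1-knockout DT40 cells stably expressing hTDP1, seeded 400/well; qHTS titration format.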
DT40 TDP1 no CPT: qHTS for Inhibitors of human tyrosyl-DNA phosphodiesterase 1 (TDP1): qHTS in cells in absence of CPT | Potency, µM (titrated, usually from 46.2 µM), inactives show top-dose activity change, negative = growth inhibition, actives largely listed as inhibitors | DT40 Tdp1-/- hTDP1 cells, no CPT, ATP luminescence, 48 h | AID 686978, 2013 | 420,000 compounds, 15% hits; also: nearly all actives have a fitted effect of over 55% in size
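No-CPT arm: Tdp1-/-;hTDP1 DT40 cells (400/well) plus compounds, incubated ≥48 hr at 37 °C. Readout CellTiter-Glo luminescence.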
The depositor's hits bear a star; ? = inconclusive; nt = not tested or not shown; [ ] = another dose, or the depositor's remark. Calls follow the shape of the dose curve; as a rule, active = well fitted curve in the direction sought with a large enough effect; inconclusive = small, poorly fitted or top-dose-only effect, or another doubt; inactive = no such curve, though single readings can be large; an effect the other way counts as inactive or inconclusive. % is scaled to controls: 0 for no effect and ±100 for the full control effect; potency is read from the fitted curve at half-maximal effect.

SMILES | Gal4-VP16 FLuc | RORgamma inh | ELG1 repair inh | ALOX12 inh | DT40 TDP1 CPT | DT40 TDP1 no CPT
Cc1ccc(C)c(OC2=NS(=O)(=O)c3ccccc32)c1 | 2% | -3% | 7% | ? | 18µM* | 21µM*
CC(C)(C)n1nnnc1C1CC2(CCOCC2)C(=O)N1CCc1nc2ccccc2[nH]1 (configuration not stated) | nt | nt | nt | 95% | nt | nt
COCCNC(=O)c1ccc(OC2CCN(CCC(C)c3ccc(C)o3)CC2)c(Cl)c1 (configuration not stated) | nt | nt | nt | 44% | nt | nt
CCCCOc1ccc(/C=C/C(=O)c2ccc(Br)cc2)cc1 | nt | nt | nt | 28% | nt | nt
CC1(C)Cc2c(sc(NC(=O)COc3ccccc3)c2C#N)C(C)(C)N1 | -12% | -7% | 0% | -2% | ? | -28%
O=C1CCN(C(=O)COc2ccc(F)cc2)CCCC(c2nc(-c3cnccn3)no2)CCN1 (configuration not stated) | nt | nt | nt | 52% | nt | nt
CC(C)COCC(O)CCC(=O)NNC(=S)Nc1ccccc1 (configuration not stated) | 1µM* | -35%[10 µM] | 27% | 2% | ? | ?
COc1cccc(C(C)(O)c2nc(-c3cccc(NC(C)=O)c3)cs2)c1 (configuration not stated) | nt | nt | nt | 15% | ? | ?
Cc1nc2ccccc2c(C)c1CC(=O)NCC(C)C | nt | nt | nt | -2% | nt | nt
Cn1ncc2c(N3CCN(S(N)(=O)=O)CC3)nc(-c3cccnc3)nc21 | nt | nt | nt | 28% | nt | nt
CCCCCCCC1=CC2=C(Cl)C(=O)C(C)(OC(C)=O)C(=O)C2=CO1 (configuration not stated) | -4% | 19% | nt | nt | nt | nt
O=C(OCC(=O)N1CCCc2ccccc21)c1ccccc1NS(=O)(=O)c1ccc(F)cc1 | nt | nt | nt | -14% | nt | nt
Cc1ccc(NC(=O)c2ccc(N3CCOCC3)c([N+](=O)[O-])c2)cc1S(=O)(=O)N1CCOCC1 | ? | ? | 21µM* | 2% | 9.2µM* | 7.3µM*
CN1CCCN(Cc2nc(-c3cccc(C(F)(F)F)c3)no2)CC1 | 0% | 2% | ? | 74% | ? | 16µM*
COc1cc(OC)cc(C(=O)N2CCC(C(=O)NCCc3ccccc3)CC2)c1 | -17% | 3%[1.91 µM] | -1% | 9% | 7.3µM* | 7.3µM*
CC(=O)c1ccc(NC(=O)c2sc(-n3nc(C)c(Cc4ccc5c(c4)OCO5)c3C)nc2C)cc1 | nt | nt | nt | ? | 16µM* | 16µM*
COc1ccc(CNC(=O)c2ccc(-c3ccc(F)c(F)c3)c3ccoc23)cc1OC | nt | nt | nt | -24% | 21µM* | 15µM*
COCCc1noc([C@@H]2CN(Cc3ccc(F)cc3)C[C@H]2CO)n1 | nt | nt | nt | 41% | nt | nt
CCOC(=O)c1cccc(NC(=O)CCc2nc(-c3ccc(C)cc3)no2)c1 | -29% | 3.2µM* | ? | 17% | ? | 23µM*
O=c1oc2ccccc2cc1-c1nc(-c2ccc(N3CCCCC3)cc2)no1 | nt | nt | nt | 0% | nt | nt
COc1ccc(-n2nnc(C(=O)NCc3cccs3)c2N)cc1OC | nt | nt | nt | -11% | nt | nt
CC(C)c1onc(-c2c(Cl)cccc2Cl)c1COc1ccc(/C=C/c2cccc(C(=O)O)c2)c(Cl)c1 | 5.6µM* | -45% | nt | 0% | nt | nt
C/C(=N/Oc1nc(C)cc(C)n1)c1ccc(Cl)cc1Cl | ? | 10µM* | -6% | -22% | ? | ?

High-throughput results deposited in PubChem by National Center for Advancing Translational Sciences (NCATS).
